Consider 12 compounds from PubChem BioAssay (Tox21).

Each structure is given as a SMILES string. Unmarked numbers belong to inactive results. Results filed as inconclusive are left out. The source made the active and inactive calls. Unless noted, calls follow the shape of the dose curve; as a rule, active = well fitted curve in the direction sought with a large enough effect in the repeat runs; inconclusive = weak or mixed curves; inactive = no such curve, though single readings can be large; an effect the other way counts as inactive or inconclusive.

Test [1] is described as follows: qHTS assay to identify small molecule agonists of H2AX - cell viability counter screen (AID 1224847; calls by dose curve; also: nearly all actives have a fitted effect of over 30% in size; also: potency is read from the fitted curve at half-maximal effect;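 as to activity change, negative = cytotoxicity: wild-type CHO-K1 cells; top concentration of the series differs between compounds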). Summed up:
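After overnight plating of 1000 CHO-K1 cells per well, a 15-concentration compound series was applied for 3 hr at 37C. Luminescence from CellTiter-Glo, read following 30 min at room temperature, reflected cell viability.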

Test [2] in a line: qHTS RealTime-Glo MT Cell Viability Assay in HepG2 cells - 24 hour (AID 1224867). Also: nearly all actives have a fitted effect of over 50% in size. Also: potency is read from the fitted curve at half-maximal effect. In a few lines:
(§1)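 Cells + NanoLuc/prosubstrate dispensed (600 cells/well) → 5 h at 37 C/5% CO2 → compounds in DMSO transferred → 40 h incubation at 37 C, luminescence read at 0, 8, 16, 24, 32, 40 h.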
For orientation: qHTS replaces the single test concentration by a dilution series.

Test [3] is described as follows: qHTS RealTime-Glo MT Cell Viability Assay in HEK293 cells - 32 hour (AID 1224868). Also: nearly all actives have a fitted effect of over 50% in size. Also: potency is read from the fitted curve at half-maximal effect. In a few lines: (§2)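 Tox21 10K qHTS, HEK293, 600 cells/well, RealTime-Glo reagent co-dispensed with cells; 5 h preincubation, compound by pintool, 37 C, luminescence at 0–40 h.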
A short description of test [4]: qHTS RealTime-Glo MT Cell Viability Assay in HepG2 cells - 40 hour (AID 1224870). Also: nearly all actives have a fitted effect of over 50% in size. Also: potency is read from the fitted curve at half-maximal effect. In a few lines: (§3)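 HepG2 cells mixed with RealTime-Glo MT reagents (NanoLuc plus cell-permeant prosubstrate) were seeded at 600 cells/well, incubated 5 h at 37 C/5% CO2, then pinned with compounds in DMSO; nonlytic luminescence tracked viability during 40 h treatment.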
The nature of test [5]: A CellTox Green Cytotoxicity Assay to monitor cytotoxicity in HEK293 cells - 40 hour (AID 1224871). Also: nearly all actives have a fitted effect of over 45% in size. Also: potency is read from the fitted curve at half-maximal effect. In a few lines: (§4)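 HEK293 cells, 600/well, were preincubated 5 hours and then exposed to compounds at 37 C for up to 40 hours. A cell-impermeant cyanine dye staining dead-cell DNA was read by fluorescence at 0, 8, 16, 24, 32 and 40 h time points.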
A short description of test [6]: qHTS RealTime-Glo MT Cell Viability Assay in HepG2 cells - 8 hour (AID 1224873). Also: nearly all actives have a fitted effect of over 55% in size. Also: potency is read from the fitted curve at half-maximal effect. In a few lines: as §3
A short description of test [7]: A CellTox Green Cytotoxicity Assay to monitor cytotoxicity in HEK293 cells - 24 hour (AID 1224875). Also: nearly all actives have a fitted effect of over 45% in size. Also: potency is read from the fitted curve at half-maximal effect. As to activity change: series mostly up to about 77 µM. Summed up:
as §4

Test [8] is described as follows: A CellTox Green Cytotoxicity Assay to monitor cytotoxicity in HepG2 cells - 16 hour (AID 1224876). Also: nearly all actives have a fitted effect of over 45% in size. Also: potency is read from the fitted curve at half-maximal effect. Summed up:
(§5)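 HepG2 cells, 600/well, preincubated 5 h with CellTox Green dye, then exposed to Tox21 compounds in DMSO at 37 C for up to 40 h. Dead-cell DNA fluorescence read at the indicated time point.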

Test [9] is described as follows: qHTS RealTime-Glo MT Cell Viability Assay in HepG2 cells - 32 hour (AID 1224877). Also: nearly all actives have a fitted effect of over 55% in size. Also: potency is read from the fitted curve at half-maximal effect. In a few lines: as §1
Test [10] in a line: A CellTox Green Cytotoxicity Assay to monitor cytotoxicity in HepG2 cells - 24 hour (AID 1224878). Also: nearly all actives have a fitted effect of over 45% in size. Also: potency is read from the fitted curve at half-maximal effect. In a few lines: as §5
Test [11] can be described thus: A CellTox Green Cytotoxicity Assay to monitor cytotoxicity in HepG2 cells - 40 hour (AID 1224879). Also: nearly all actives have a fitted effect of over 40% in size. Also: potency is read from the fitted curve at half-maximal effect. In a few lines:
as §5

Test [12] in a line: qHTS RealTime-Glo MT Cell Viability Assay in HEK293 cells - 0 hour (AID 1224880). In a few lines:
(§6)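 600 cells/well were plated with the nonlytic NanoLuc/prosubstrate reagent, pre-incubated 5 h, then given 23 nL of compound in DMSO. Incubation at 37 C for 40 h, with luminescence from viable-cell-reduced substrate read repeatedly from 0 h.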

Test [13] can be described thus: A CellTox Green Cytotoxicity Assay to monitor cytotoxicity in HepG2 cells - 0 hour (AID 1224882). Also: nearly all actives have a fitted effect of over 35% in size. In a few lines: as §5
Test [14] is described as follows: A CellTox Green Cytotoxicity Assay to monitor cytotoxicity in HEK293 cells - 0 hour (AID 1224869). Also: nearly all actives have a fitted effect of over 50% in size. Summed up:
as §4

The nature of test [15]: A CellTox Green Cytotoxicity Assay to monitor cytotoxicity in HEK293 cells - 32 hour (AID 1224881). Also: nearly all actives have a fitted effect of over 40% in size. Also: potency is read from the fitted curve at half-maximal effect. Summed up: as §4
Test [16] can be described thus: qHTS RealTime-Glo MT Cell Viability Assay in HEK293 cells - 16 hour (AID 1224872). Also: nearly all actives have a fitted effect of over 50% in size. Also: potency is read from the fitted curve at half-maximal effect. As to activity change, negative = cytotoxicity: top concentration of the series differs between compounds. In a few lines: as §2
The nature of test [17]: qHTS RealTime-Glo MT Cell Viability Assay in HEK293 cells - 40 hour (AID 1224874). Also: nearly all actives have a fitted effect of over 50% in size. Also: potency is read from the fitted curve at half-maximal effect. As to conditions: RealTime-Glo luminescence; max response: active compounds read low. Summed up:
as §6
% is scaled to controls: 0 for no effect and ±100 for the full control effect.

For the compound `CC1(C)[C@H](C(=O)O[C@H](C#N)c2cccc(Oc3ccccc3)c2)[C@@H]1/C=C(\Cl)C(F)(F)F`, the Potency result in test [1], in [2], in test [3], in test [4], in [5] and in test [6] was “inactive” each time. The Potency entry in test [7], in [8], in test [9], in test [10], in [11] and in [12] was “inactive” each time. Further, the Potency entry in test [13] was “inactive”.

`CC(C)[C@H](C(=O)O[C@H](C#N)c1cccc(Oc2ccccc2)c1)c1ccc(Cl)cc1`: the Potency entry in test [1], in test [2], in test [14], in test [4], in [5] and in test [7] was “inactive” each time. For the same compound, the Potency entry in test [8], in test [9], in [10], in test [11], in test [12] and in [15] was “inactive” throughout. For the same compound, the Potency entry in [13] is “inactive”.

With `CN(C)C(=S)[S-].CN(C)C(=S)[S-].[Cu+2]`, the Potency in [1] was 27.5 µM (active); in test [2], 2.67 µM (active); in [3] it was 1.34 µM (active); in test [4], 2.38 µM (active); in [5] it was 2.38 µM (active); in test [16], 1.89 µM (active). Moreover, the Potency in [6] was 6.7 µM (active); in test [17] it was 1.19 µM (active); in test [7], 2.38 µM (active); in test [8], 4.23 µM (active); in test [10], 2.38 µM (active); in test [11] it was 2.67 µM (active). Besides, the Potency in [15] is 2.38 µM (active). Moreover, the results for the cytotoxicity in [14] and in test [13] were -8.31% [at 15.8 µM] and 0.299% [at 15.8 µM], respectively. Moreover, the activity change, negative = cytotoxicity in test [12] was -3.44% [at 15.8 µM].

On to `CCCCCCCCCCCCCCC(Br)C(=O)O` (configuration not stated), for which the Potency result in test [1], in [2], in [3], in test [14], in test [4] and in test [5] was “inactive” each time. Besides, the Potency entry in [16], in test [7], in [8], in [12], in test [15] and in test [13] was “inactive” in each case. In test [11], the Potency is 17.4 µM (active).

With `CNC(C)Cc1ccc2c(c1)OCO2` (configuration not stated), the Potency entry in [1], in test [2], in test [3], in test [14], in test [4] and in [5] was “inactive” throughout. In addition, the Potency entry in test [16], in test [6], in test [7], in test [8], in test [9] and in test [10] was “inactive” each time. Moreover, the Potency entry in test [11], in [12], in [15] and in test [13] was “inactive” each time.

For the compound `Oc1ccc(C2(c3ccc(O)cc3)CCCCC2)cc1`, the Potency in [1] is 95.4 µM (active); in test [3], 52.1 µM (active); in [17], 46.4 µM (active). For the same compound, the Potency result in [2], in test [14], in test [4], in test [6], in test [8] and in test [9] was “inactive” throughout. Further, the Potency entry in [10] and in test [12] was “inactive” each time.

Take `[Hg+2].[I-].[I-]`: the Potency in test [1] is 8 µM (active); in test [2], 9.77 µM (active); in test [3] it was 3.09 µM (active); in [4] it was 12.3 µM (active); in test [5], 21.9 µM (active); in test [16] it was 3.47 µM (active). In addition, the Potency is 12.3 µM (active) in test [6]; 2.45 µM (active) in [17]; 24.5 µM (active) in test [7]; 12.3 µM (active) in test [8]; 11 µM (active) in test [9]; 11 µM (active) in test [10]. Moreover, the Potency in test [11] is 6.16 µM (active); in test [15] it was 21.9 µM (active). The Potency result in [14] and in test [13] was “inactive” each time.

For `CN(C)CCc1c[nH]c2cccc(O)c12`, the Potency result in test [1], in [2], in [3], in test [14], in test [4] and in test [5] was “inactive” throughout. The Potency entry in [16], in [6], in test [7], in test [8], in test [9] and in test [10] was “inactive” in each case. Further, the Potency result in test [12], in [15] and in [13] was “inactive” throughout. Also, the max response in test [17] is -1.01%.

Consider `CN(C)S(=O)(=O)N(SC(F)(Cl)Cl)c1ccccc1`, for which the Potency was 89.8 µM (active) in test [1]; 11 µM (active) in [2]; 3.89 µM (active) in test [3]; 9.77 µM (active) in test [4]; 3.09 µM (active) in test [5]; 4.9 µM (active) in [16]. The Potency is 21.9 µM (active) in [6]; 13.8 µM (active) in test [7]; 9.77 µM (active) in test [9]; 7.76 µM (active) in [10]; 4.9 µM (active) in test [11]. Also, the Potency result in test [14], in test [12] and in test [13] was “inactive” throughout.

As for `CC(C)OC(=O)C(O)(c1ccc(Cl)cc1)c1ccc(Cl)cc1`, the Potency in test [1] was 56.6 µM (active); in test [3] it was 21.9 µM (active); in test [5] it was 49 µM (active); in test [16], 30.9 µM (active); in test [17], 24.5 µM (active); in [10] it was 27.5 µM (active). The Potency in test [11] is 38.9 µM (active); in test [15], 54.9 µM (active). Further, the Potency result in test [14], in test [12] and in [13] was “inactive” throughout.

On to `CCCCCCCCCCCCCC[P+](CCCCCC)(CCCCCC)CCCCCC` (tested in a mixture with another compound), for which the Potency in test [1] was 5.05 µM (active); in test [2], 30.9 µM (active); in test [3], 4.9 µM (active); in [4], 24.6 µM (active); in test [5] it was 13.8 µM (active); in [16], 13.8 µM (active). Further, the Potency in [6] was 49 µM (active); in test [7] it was 13.8 µM (active); in test [8], 38.9 µM (active); in test [9], 24.6 µM (active); in test [10], 24.6 µM (active); in [11], 24.6 µM (active). Also, the Potency entry in test [12] and in test [13] was “inactive” in each case.

Consider `CCC(C)c1cc([N+](=O)[O-])cc([N+](=O)[O-])c1OC(=O)C=C(C)C` (configuration not stated), for which the Potency in test [1] was 56.6 µM (active); in [2], 49 µM (active); in test [3] it was 21.9 µM (active); in [4], 49 µM (active); in [16], 49 µM (active); in test [9] it was 49 µM (active). Also, the Potency entry in test [14], in [5], in test [7], in test [8], in test [10] and in test [12] was “inactive” in each case. Moreover, the Potency entry in test [15] and in [13] was “inactive” each time.
